Measured values from PubChem BioAssay AID485270 (The Scripps Research Institute Molecular Screening Center, 2010).
Among all 330,000 compounds or so, about 5,800 (1.8%) were called active. Rule as the data show it: active = inhibition mostly above about 38% (no sharp cut-off); inactive = mostly below about 40%. The list comes from a sample in which actives are over-represented; it also holds similar structures and randomly drawn compounds.

Target: Orexin/Hypocretin receptor type 1 (Homo sapiens) (UniProt O43613)
Test: blocks the human orexin 1 receptor (AID 485270);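 also: 0% = agonist challenge alone and 100% = reference antagonist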
Settings: OX1R-expressing cells, FRET antagonist read-out; at 6.6 µM; stronger effect = higher value

Chain of Orexin/Hypocretin receptor type 1 (Homo sapiens) (O43613 whole entry, looked up): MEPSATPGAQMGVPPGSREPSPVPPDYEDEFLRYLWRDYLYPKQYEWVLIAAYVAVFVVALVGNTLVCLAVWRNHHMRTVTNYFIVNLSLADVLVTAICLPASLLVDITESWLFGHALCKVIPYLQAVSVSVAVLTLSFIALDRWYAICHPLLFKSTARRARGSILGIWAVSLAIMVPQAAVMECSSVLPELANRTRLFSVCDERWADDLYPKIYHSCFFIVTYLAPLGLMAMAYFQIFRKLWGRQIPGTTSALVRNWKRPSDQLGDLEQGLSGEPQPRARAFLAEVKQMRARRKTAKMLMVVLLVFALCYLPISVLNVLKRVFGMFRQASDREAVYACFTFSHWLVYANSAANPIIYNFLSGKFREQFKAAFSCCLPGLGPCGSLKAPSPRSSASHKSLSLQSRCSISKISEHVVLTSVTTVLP

Structure (SMILES)	inhibition
O=C(NCCCN1CCOCC1)c1ccc(N2CCCC2)c([N+](=O)[O-])c1	52.4% (inactive)
CC(C)n1cnc2c(NCc3ccccc3)cc(N[C@@H](CO)Cc3ccccc3)cc21	33.2% (inactive)
CN1OC(COC(=O)c2ccc(Cl)cc2)CC1c1ccccc1 (configuration not stated)	-0.66% (inactive)
O=[N+]([O-])c1ncc(Br)cc1Nc1ccccc1	54.1% (active)
O=C(COc1ccc(F)cc1Br)NCC1COc2ccccc2O1 (configuration not stated)	7.79% (inactive)
CC(C)COc1ccc(C(=O)NNC(=O)CCC(=O)c2cccs2)cc1	2.01% (inactive)
COc1ccc2nc3n(c(=O)c2c1)-c1ccc(Cl)cc1C(=O)NC3Cc1ccccc1 (configuration not stated)	7.22% (inactive)
CCSc1nsc(NC(=O)Nc2ccccc2OC)n1	6.99% (inactive)
COc1cccc(CNC(=O)COC(=O)CN2C(=O)NC3(CCCCC3C)C2=O)c1 (configuration not stated)	4.53% (inactive)
Cc1nn(Cc2ccccc2)c(Cl)c1C(=O)OC1CCOC1=O (configuration not stated)	21.6% (inactive)
COc1ccccc1OCCNCC(O)COc1cccc2[nH]c3ccccc3c12 (configuration not stated)	59.7% (active)
COc1cc2ccccc2cc1C(=O)Nc1ccc(N2CCOCC2)cc1	63.5% (active)
O=C(CN1C(=O)/C(=C\c2ccc(C(F)(F)F)cc2)Sc2ccccc21)NCc1ccco1	38.3% (inactive)
COc1ccc(CC(=O)N[C@@H]2c3cc(OC)c(OC)cc3C[C@H]2OCc2ccccc2)cc1	16% (inactive)
CCOC(=O)Cc1ncccc1C(=O)Nc1ccc(OC)cc1	25.1% (inactive)
C=CCn1c(SCc2c(C(=O)OC)sc(N)c2C(=O)OC)nnc1-c1ccc(Cl)cc1	45.4% (active)
O=[N+]([O-])c1cccc(/C=N/Nc2ncc(Br)cn2)c1	25.3% (inactive)
Cc1ccc(OCC(=O)Nc2ccccc2C(=O)NC2CC2)cc1	7.7% (inactive)
CC1CCCCC1NC(=O)Cn1cnc2c1c(=O)n(C)c(=O)n2C (configuration not stated)	4.33% (inactive)
O=C1N[C@H](Cc2c[nH]c3ccccc23)COC(=O)[C@H](Cc2ccc(F)cc2)C/C=C\C[C@H]1CC(=O)N(CCO)Cc1ccccc1	-2.83% (inactive)
COc1ccc(CNC(=O)CNC(=O)c2sc3ccccc3c2Cl)cc1OC	18.2% (inactive)

Structure (SMILES)	inhibition
COc1cccc(C(=O)NNC(=O)c2cccc(F)c2)c1	-10.7% (inactive)
CN(C(=O)CSc1nnnn1-c1ccccc1)C1CCCCC1	9.05% (inactive)
CC(=O)N1Cc2ccccc2CC1C(=O)O (configuration not stated)	2.65% (inactive)
Cc1ccc(S(=O)(=O)N(C)c2ccc(OCC(=O)OCc3ccc(C#N)cc3)cc2)cc1	5.89% (inactive)
O=C(CCS(=O)(=O)c1cccc2nonc12)NCCc1ccccc1Cl	40.5% (inactive)
COc1cc(OC)cc(-c2c(C#Cc3ccsc3)c3cc(-c4ccc(OC)cc4F)ccc3n2C)c1	9.29% (inactive)
COc1ccccc1/C=C1\SC(=O)N(CCC(=O)N(C)C2CCS(=O)(=O)C2)C1=O (configuration not stated)	16.6% (inactive)
NCC(=O)c1cccc2ccc[n+]([O-])c12	10.5% (inactive)
COc1ccc(C(=O)COC(=O)c2c(C)noc2C)cc1Cl	3.93% (inactive)
Cn1c(N)c(C(=O)COC(=O)c2ccc3ccccc3c2)c(=O)n(C)c1=O	44.9% (active)
C[C@H](CO)N1C[C@H](C)[C@@H](CN(C)C(=O)NC2CCCCC2)Oc2ccc(NC(=O)c3ccncc3)cc2C1=O	1.49% (inactive)
COc1ccccc1-c1nnc(NC(=O)c2ccc3ncsc3c2)o1	8.4% (inactive)
COc1ccc(C)cc1NC(=O)CSc1cccc[n+]1[O-]	-5.73% (inactive)
O=C(Nc1cccc2cccnc12)c1cccc(N2C(=O)CCC2=O)c1	92.7% (active)
CCN(c1ccccc1)S(=O)(=O)c1ccc(C(=O)Nc2ccccc2OC)cc1	14% (inactive)
O=C(NCc1ccc2c(c1)OCO2)c1c(-c2ccsc2)sc2ccccc12	35.8% (inactive)
O=C(COc1ccc(Br)cc1F)NCC1(N2CCCCC2)CCCCC1	9.11% (inactive)
CCOc1ccc(OCC)c(NC(=O)CN(C)S(=O)(=O)c2cccc3nsnc23)c1	41.7% (inactive)
Cc1ccc(CNC(=O)Cn2cnc3c(NCc4ccccc4)ncnc32)o1	13.2% (inactive)
COc1cccc(NC(=O)CSc2nnc(C3CCCCC3)n2N)c1	6.23% (inactive)
C=CC[C@@H](CC(=O)N[C@@H](CO)Cc1ccccc1)C(=O)N[C@H](COC(=O)[C@H](CC=C)CC(=O)OC(C)(C)C)Cc1ccccc1	3.4% (inactive)

Structure (SMILES)	inhibition
Cc1cccc(NC(=O)C2CCCN2S(=O)(=O)c2ccc(F)cc2)c1C (configuration not stated)	50% (active)
O=C1C(=O)N(CCN2CCOCC2)C(c2ccccn2)/C1=C(/O)c1ccc(Cl)cc1 (configuration not stated)	55.2% (active)
CSc1nsc(NC(=O)Nc2ccccc2)n1	19.6% (inactive)
Cc1ccc(NC(=O)CSc2nnc(CNC(=O)c3ccccc3F)o2)cc1Cl	13.1% (inactive)
Cc1ccc(NC(=S)N2CCCC(c3ccccc3)=N2)cc1	14.4% (inactive)
O=C(Cc1cccs1)NCc1cccc(C(F)(F)F)c1	-2.11% (inactive)
O=C(Nc1ccc(C(=O)N2CCCCC2)cc1)c1cccc([N+](=O)[O-])c1	4.33% (inactive)
Cc1cc(C(=O)OCC(=O)N2C(C)CCCC2C)c2ccccc2n1 (configuration not stated)	10.9% (inactive)
Cc1cc(NC(=O)COc2ccccc2C#N)no1	4.54% (inactive)
Cc1ccc2cccc(O)c2[n+]1[O-]	53.1% (active)
COc1ccccc1N1CCN(C(=O)c2cc3c(-c4ccc(Cl)cc4)nn(C)c3s2)CC1	2.56% (inactive)
O=C1c2ccccc2C(=O)c2c1cccc2N1CCN(Cc2ccccc2)CC1	14.2% (inactive)
Cc1ccc(-c2cccc([C@H]3[C@@H]4C=CC[C@@H](C)[C@@H]4C(=O)N3Cc3ccccc3)c2)cc1	5.7% (inactive)
O=C(Nc1ccc(Cl)c(Cl)c1)N1CC=C(c2ccccc2)CC1	56.1% (active)
Cc1ccsc1C(=O)NNC(=O)COc1ccc(Br)cc1	3.22% (inactive)
Cc1cc(CO)nn1-c1ccc([N+](=O)[O-])cc1	46.5% (inactive)
Cc1oc2cc([N+](=O)[O-])c(O)c([N+](=O)[O-])c2c1C(=O)c1ccc(Br)cc1	67.5% (active)
Cc1sc(NC(=O)C2C3CCC(O3)C2C(=O)O)c(C(=O)OC(C)C)c1-c1ccc(Cl)cc1 (configuration not stated)	76% (active)
NS(=O)(=O)c1ccc(CNC(=O)c2ccc(Cl)cc2[N+](=O)[O-])cc1	70.7% (active)
O=C(COC(=O)c1cc[n+]([O-])cc1)Nc1ccc(Cl)c(C(F)(F)F)c1	8.49% (inactive)
